From PubChem
Most compounds without a hit are left out; they make up all but 12% or so of the library.
JMJD2A Tudor – JMJD2A Tudor domain (human) inhibition | O75164 | AlphaScreen JMJD2A-Tudor / H3K4me3 peptide binding | Potency, µM (top dose mostly 114 µM), without a hit: at the top dose activity change, negative = inhibition, actives largely listed as inhibitors | actives 4.4% (n = 390,000); note: % is set by controls: 0 for no effect and ±100 for the full control effect; nearly all actives have a fitted effect of over 50% in size
BAZ2B inh – inhibitors of human BAZ2B bromodomain | AlphaScreen BAZ2B-H3K14Ac peptide displacement | Potency, µM (highest dose often 114 µM), inactives show top-dose activity change, negative = inhibition, usual class: inhibitors | actives 4.4% (n = 360,000); note: % is set by controls: 0 for no effect and ±100 for the full control effect; nearly all actives have a fitted effect of over 60% in size
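Protein-peptide AlphaScreen: BAZ2B 50 nM, b-H3K14Ac 50 nM, 1x PBS pH 7.4 + 0.01% Tween-20. Preincubation 30 min RT; cpd 30 min RT (top 110 uM); beads 20 min RT, light-protected.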
HP1b chromo inh – HP1-beta chromodomain-methylated histone interaction inhibition | P83916 | AlphaScreen HP1-beta / biotin-H3K9me3 peptide binding | Potency, µM (titrated, usually from 114 µM), for inactives: at the highest dose activity change, negative = inhibition, hits mostly inhibitors | actives 0.56% (n = 390,000); note: nearly all actives have a fitted effect of over 70% in size
Target sequence (P83916 whole entry, looked up): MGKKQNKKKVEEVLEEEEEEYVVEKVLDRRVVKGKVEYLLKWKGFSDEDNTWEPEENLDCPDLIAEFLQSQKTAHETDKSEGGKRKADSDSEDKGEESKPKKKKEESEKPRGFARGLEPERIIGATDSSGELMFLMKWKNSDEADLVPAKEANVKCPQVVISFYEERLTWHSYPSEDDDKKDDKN
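Compound inhibition of the preformed complex between 50 nM HP1-beta and 50 nM biotinylated H3K9me3 peptide was read by AlphaScreen. Buffer was PBS pH 7.4 with 0.01% Tween-20. Incubations ran 30 min at room temperature, with 10 ug/mL donor/acceptor beads.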
Sfp PPTase inh – inhibitors of Bacillus subtilis Sfp phosphopantetheinyl transferase; Q9F4F7; Biochemical Sfp PPTase activity, qHTS; Potency, µM, inactives show largest response in the series, negative = inhibition, actives largely listed as inhibitors; actives 3.5% (n = 310,000); AID 1490;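 note: the enzyme is Sfp with the accession as filed and its product quenches rhodamine fluorescence; 0% = enzyme reaction without inhibitor and -100% = no enzyme wells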
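Reaction rates are the 30-min fluorescence difference (ex 525, em 598 nm) in wells containing 15 nM Sfp, 5 uM rhodamine-CoA and 12.5 uM BHQ-2-YbbR at pH 7.6 with 10 mM MgCl2.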
G9a block – G9a (human) methyltransferase inhibition; Potency, µM (series often up to 102 µM), inactives show at the highest dose activity, negative = inhibition, hits mostly inhibitors; G9a H3K9 monomethylation, AlphaScreen, 2 h; Q96KQ7; actives 8.8% (n = 350,000); note: % is set by controls: 0 for no effect and ±100 for the full control effect; nearly all actives have a fitted effect of over 75% in size
Target sequence (Q96KQ7 913-1193 limits assumed): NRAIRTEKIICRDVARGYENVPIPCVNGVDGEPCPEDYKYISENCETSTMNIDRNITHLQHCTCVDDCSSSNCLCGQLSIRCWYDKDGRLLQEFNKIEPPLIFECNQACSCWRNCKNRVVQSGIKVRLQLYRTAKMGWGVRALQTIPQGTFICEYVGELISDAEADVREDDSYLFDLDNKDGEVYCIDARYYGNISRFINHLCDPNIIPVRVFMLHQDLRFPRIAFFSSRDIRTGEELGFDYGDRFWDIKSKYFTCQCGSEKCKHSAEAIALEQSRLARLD
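G9a (20 nM) was preincubated 15 min with compound, then reacted 2 h at room temperature with 500 nM biotin-H3K9 peptide and 20 µM SAM. Monomethyl-H3K9 detected by AlphaScreen using anti-H3K9me1 antibody.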
PLK1 PBD block – PLK1 (human) polo-box domain binding inhibition. Potency, µM, inactives show max response, negative = inhibition, usual class: inhibitors. Plk1 PBD binding of FITC phosphopeptide, fluorescence polarization. P53350. actives 2.8% (n = 360,000); note: series mostly up to about 57 µM; % is set by controls: 0 for no effect and ±100 for the full control effect; nearly all actives have a fitted effect of over 65% in size
The depositor's hits bear a star; ? = inconclusive; . = not tested or not shown; [ ] = dose if it differs, or a comment. Calls come from the whole dose curve; as a rule, active = well fitted curve in the direction sought with a large enough effect; inconclusive = small, poorly fitted or top-dose-only effect, or another doubt; inactive = no such curve, though single readings can be large; an effect the other way counts as inactive or inconclusive. Potency is the fitted concentration of half-maximal effect.

SMILES	JMJD2A Tudor	BAZ2B inh	HP1b chromo inh	Sfp PPTase inh	G9a block	PLK1 PBD block
Cc1ccc(S(=O)(=O)N(C)C)cc1NC(=O)C(C)OC(=O)C1CCCCC1 (stereo unspecified)	-4%	.	26%	.	.	4%
C=CCn1c(N)c(C(=O)N2CCOCC2)sc1=S	-21%	-17%	-27%	-22%	?	?
Cc1csc(NC(=O)C2CCCC2)n1	-16%	0%	48%	79µM*	40µM*	-5%
CCCS(=O)(=O)N1CCN(S(=O)(=O)c2ccc(F)cc2)CC1	-8%	12%	33%	6%	10%[59 µM]	1%
COc1ccc(N2CCN(C(=O)[C@H](C)N3C(=O)C4CC=CCC4C3=O)CC2)cc1 (stereo partly specified)	-6%	.	9%[57 µM]	.	.	2%
Cc1ccc(C(=O)N2CCc3cc(CNC(=O)CSc4ccccc4)ccc32)cc1	-27%	-15%	-13%	.	5%[59 µM]	.
COc1ccc(C(=O)CSc2n[nH]c(-c3ccco3)n2)cc1	-12%	-3%	14%	?	?	-7%
Cc1ccc(CNC(=O)c2c(C)cc(=O)oc2C)cc1	-11%	2%	22%	4%	-48%	-6%
Cc1ccc(C(=O)CCC(=O)Nc2ccccc2C)c(C)c1	-10%	3%	20%	15%	28%	-15%
O=C(COc1ccc(Cl)cc1)Nc1nnc(C2=COCCO2)o1	3.5µM*	20µM*	18%	2%	7%	-15%
c1coc(CN(Cc2ccco2)c2ncnc3c2oc2ccccc23)c1	40µM*	?	-5%	28µM*	14µM*	-10%
c1ccc(-c2ccccc2OCCCN2CCCCC2)cc1	7.9µM*	?	-20%	-35%	8.9µM*	-4%
COc1ccc(C(=O)NCC(c2cccnc2)N2CCc3ccccc32)cc1 (stereo unspecified)	-22%	-2%	22%	.	?	.
Oc1ccc2ccccc2c1CNc1ccccn1	-18%	-13%	28%	-5%	8.9µM*	?
Cn1c(Cn2c(=O)sc3ccccc32)nnc1SCC(=O)NC1CCCCC1	-14%	1%	20%	14%	2%[59 µM]	?
Cc1cccc(-c2nnn3c2nc(NCCc2ccc(S(N)(=O)=O)cc2)c2cc(Cl)ccc23)c1	2%	-30%	67%	.	-1%[59 µM]	.
Cn1cccc1Cc1nnc(SCC(=O)NC2CCCCC2)n1-c1ccc(F)cc1	-34%	0%	14%	-19%	?	-6%
COc1ccc(C(=O)N/N=C/c2ccc(OC)c(COc3ccc(F)cc3)c2)cc1	-10%	-27%	8%	18%	.	-7%
CN1C(=O)C2(c3ccccc31)N(c1cccc(F)c1)C(=O)CS2(=O)=O (stereo unspecified)	-11%	27%[57.1 µM]	54%	.	16µM*	.
CC1=NN(C(N)=S)C(=O)C1N=Nc1cccc(C(=O)O)c1 (stereo unspecified)	4µM*	-22%	12%	45µM*	0.71µM*	?
COc1ccc(C(CCN2CCN(c3ccccc3)CC2)c2c(OC)cc(OC)c3c(-c4ccccc4)cc(=O)oc23)cc1 (stereo unspecified)	?	?	-9%	22%	?	-3%
CC1=NCC(C)c2ccccc21 (stereo unspecified)	.	.	.	.	.	-5%
COc1ccc(N(Cc2cccs2)C(=O)Nc2cccc(Cl)c2)cc1	20%	29%	90%	.	14%[59 µM]	.
CCn1nc(NC(=O)c2ccncc2)c2cc3cc(C)ccc3nc21	-16%[11.4 µM]	9%	0%	0%	8%[59 µM]	3.8µM*
CC(=O)c1ccc(NS(=O)(=O)c2ccc(N/C=C/C(=O)c3ccc(F)cc3)cc2)cc1	?	-25%	2%	15%	-31%[12.7 µM]	17µM*
SMILES	JMJD2A Tudor	BAZ2B inh	HP1b chromo inh	Sfp PPTase inh	G9a block	PLK1 PBD block
COc1ccc(C(=O)n2nc(-c3ccco3)nc2NCc2cccs2)cc1	-15%	-24%	-5%	.	10µM*	.
O=c1[nH]c(=S)c2[nH]c(=S)n(-c3ccccc3)c2[nH]1	20µM*	.	?	.	.	?
CCc1cc(=O)oc2c(C)c(OC(C)C(=O)NCCCn3ccnc3)ccc12 (stereo unspecified)	-9%	?	35%	8%	2%	-1%
N#Cc1nc(Cc2cccc3ccccc23)oc1NCCN1CCCCC1	?	79µM*	-10%	0%	?	-18%
CC1(C)CC(NC(=O)c2cc(S(=O)(=O)N3CCOCC3)c(Cl)cc2Cl)CC(C)(C)N1	-1%	50µM*	35%	.	8%[0.501 µM]	-6%
Fc1ccc(N2CCN(C(=S)NCc3ccco3)CC2)cc1	?	?	-12%	11%	?	-12%
Cc1cc(C(=O)CSc2nc3ccccc3[nH]2)c(C)n1Cc1ccco1	?	?	-14%	-10%	14µM*	-16%
CC1CCCN(S(=O)(=O)c2ccc(NC(=O)Cc3ccc(S(=O)(=O)N4CCOCC4)s3)cc2)C1 (stereo unspecified)	-21%	7%	-5%	.	4µM*	-4%
Oc1ccc(/C=C\c2cc(O)cc(O)c2)cc1	.	.	.	-3%	-41%[5.15 µM]	.
COc1ccccc1NC(=O)CN(C)S(=O)(=O)c1ccc2c(c1)c(=O)n(C)c(=O)n2C	-17%	-4%	12%	.	2%[59 µM]	.
COc1ccccc1CN1CCNC(=O)C1CC(=O)NCC1CCOCC1 (stereo unspecified)	-3%	-20%	33%	9%	-6%	-1%
CCOC(=O)c1c(C)[nH]c(CCC(=O)NCc2cc(Br)ccc2OC)c1C	?	-21%	1%[57 µM]	.	0%[59 µM]	.
CCOC(=O)C1(C)/C(=N/Nc2ccccc2)C(=O)C(=O)N1c1ccccc1 (stereo unspecified)	32µM*	?	40µM*	14%	8.9µM*	24µM*
COc1ccccc1CN(C)C(=O)C(NC(=O)Cc1cccc2ccccc12)C(C)C (stereo unspecified)	-28%	-9%	9%[57 µM]	10%	7.9µM*	27µM*
O=C1CCCc2ccccc2N1Cc1c(Cl)cccc1Cl	2%	9%	21%	?	-20%[12.7 µM]	-2%
CCCn1cnc2cc(NCc3ccc(Br)cc3)ccc21	16µM*	45µM*	?	-9%	45µM*	-8%
Cc1ccc(C(=O)CSc2nnc(-c3ccco3)n2C)cc1	8.9µM*	-14%	-17%	18%	.	6µM*
Clc1ccc(CN2CCCCCC2)cc1	1.8µM*	?	?	1%	13µM*	-7%
C=CCSC1=C(C#N)C(c2ccc(C(C)C)cc2)CC(=O)N1 (stereo unspecified)	-29%	-4%	0%	45µM*	45µM*	-19%
COc1ccc(S(=O)(=O)Nc2c(C(=O)O)[nH]c3ccc(OC)cc23)cc1	20µM*	?	-30%	-30%	7.9µM*	?
